# Screens deposited in PubChem BioAssay by several laboratories.
# HIF-2a inh – blocks HIF-2a reporter activity; inhibition, % at 18.8 µM; 360,000 compounds, 0.72% hits; AID 624352; 786-0 RCC cells HIF-2a reporter, luciferase luminescence, overnight;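 active = inhibition of the luminescence signal of 40% or more relative to plate controls, in a single-dose primary screen at 18.75 µM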
# HSP90 inh – HSP90 refolding inhibition in rabbit reticulocyte lysate; AID 1789; 290,000 compounds, 0.91% hits; luciferase refolding luminescence, 3 h; inhibition, % at 5.6 µM;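 active = inhibition above the screen-wide mean plus 3 SD, computed separately per campaign, cut at about 16% in these data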;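 note: 0% = DMSO wells and 100% = 60 µM geldanamycin wells; inhibitors lower the luminescence because luciferase stays unfolded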
# TRAIL sens C8 – caspase-8 TRAIL sensitization; NB7+C8 cells + TRAIL, ATPlite viability luminescence; inhibition (viability loss, TRAIL sensitization), % at 10 µM; 360,000 compounds, 1% hits; AID 624354;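 active = compounds causing at least 50% loss of cell viability in the single-dose screen, relative to plate controls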
# aSyn 5UTR inh – MLPCN primary screen, SNCA 5' untranslated region; alpha-synuclein 5'UTR reporter, inhibitor activity; inhibition, % (tested at 7.5 µM); 300,000 compounds, 0.82% hits; in the data active = inhibition above about 60%;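 note: H4 neuroglioblastoma cells stably carrying SNCA 5'UTR luciferase fusion; 0% = DMSO wells and 100% = positive control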
# TROY signal inh – TROY signaling inhibition | Q293 LMP1-TROYcd NF-kB luciferase reporter, 4 h | inhibition, % at 10 µM | 360,000 compounds, 0.98% hits | AID 1347056;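 active = compounds whose plate-normalised and pattern-corrected inhibition of the luciferase reporter signal at the single screening dose is 50% or more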
# TWEAK Fn14 block – inhibitors of TWEAK-Fn14 interaction signaling; TWEAK-stimulated Fn14 reporter cells, luciferase luminescence, 8 h; inhibition, % at 10 µM; 360,000 compounds, 2% hits; in the data active = inhibition above about 50%
# * = called active by the depositor; . = no result shown. Most compounds without a hit are left out; they make up all but 3.9% or so of the library.
SMILES,HIF-2a inh,HSP90 inh,TRAIL sens C8,aSyn 5UTR inh,TROY signal inh,TWEAK Fn14 block
O=C(Nc1ccc(Oc2ccccc2)cc1)C1CCN(c2c3c(nc4ncnn24)CCC3)CC1,-9,3,40,29,51*,79*
CCOc1ccc2c(c1)sc(N)[n+]2Cc1cc(C)cc2cccnc12,31,5,30,55,29,-6
O=C(Nc1nccs1)C(c1ccccc1)N1CCCC1 (configuration not stated),13,-1,-1,1,7,86*
CC1=CN2C(=N)/C(=C/c3ccco3)C(=O)N=C2S1,-194,-4,58*,-219,40,81*
CCCCNC(=O)Nc1nc2ccccc2s1,-264,2,10,-81,-27,-16
Cc1ccc2nc3ccc(N4CCCC4)nn3c(=O)c2c1,-165,-2,-2,-163,-45,9
CC(=O)Nc1cncc(-c2cccc(S(C)(=O)=O)c2)n1,0,.,-2,.,3,13
CC(=O)c1ccccc1-c1csc2ncnc(Sc3nnnn3C)c12,8,.,-3,.,-11,33
CNC(=O)c1sc(N2N=C3/C(=C\c4ccccc4)CCCC3C2c2ccccc2)nc1C (configuration not stated),28,.,15,.,48,84*
COc1ccc(-c2c[n+](CC(=O)OC3CC(C)CCC3C(C)C)c3n2CCC3)cc1 (configuration not stated),4,2,36,-20,38,43
COc1ccc2cc(-c3ccsc3)ncc2c1,-230,.,48,.,-55,12
COc1ccc(/C=C/C(=O)c2ccc(O)cc2)cc1COc1ccc(F)cc1,22,-2,5,-22,4,55*
Oc1[nH]c2ccccc2c1N=NC(=S)N1CCOCC1,16,6,32,53,1,104*
CC1Cc2ccccc2N1C(=O)CN(C)CC(=O)Nc1cccc(F)c1 (configuration not stated),16,.,-6,.,10,13
CC(=O)Oc1ccc(N2C(=O)c3cccc4c([N+](=O)[O-])ccc(c34)C2=O)cc1,16,-1,19,15,55*,-99
COc1cc([N+](=O)[O-])ccc1NC(=O)Cn1ccsc1=N,-16,0,0,-7,-18,-1
O=C(Cc1ccc(Cl)cc1)Nc1ccc(-c2cc3ccccc3oc2=O)c(Cl)c1,-29,-1,15,96*,32,13
COc1ccc(CNc2nc3ccccc3n2CCN2CCCCC2)cc1,19,0,-4,-22,9,-26
CC(C)c1ccc(C2c3[nH]c4ccccc4c3C[C@H]3C(=O)N(c4ccccc4C(=O)N4CCC[C@@H]4C(=O)O)C(=O)N23)cc1 (some centres not stated),-28,-2,4,0,66*,34
CCCNC(=O)c1cc(C2CCCCN2C(=O)c2ccc(C(C)C)cc2)on1 (configuration not stated),10,.,3,.,18,-3
COc1ccccc1C(=O)N1CCN(C(=O)[C@H]2O[C@@H](n3ccc(N)nc3=O)[C@H](O)[C@@H]2O)CC1,11,.,10,.,9,-3
COC(=O)[C@]12CCCCC=C1N(Cc1ccccc1)C(=O)[C@H](CC(=O)NCCCCc1ccccc1)C2,2,.,-15,.,27,19
CCN(CC)C(=O)C1=C(C)N(Cc2ccc(OC)cc2)C(=O)C(CC(=O)NCc2cccs2)C1 (configuration not stated),9,.,-6,.,-3,-11
CSCCC(NS(=O)(=O)c1ccc(Cl)cc1)C(=O)OCC(=O)c1c(C)[nH]c2ccccc12 (configuration not stated),0,2,11,12,82*,62*
c1ccc(-c2csc(Nc3ccc4c(c3)OCCO4)n2)cc1,-222,13,19,-50,58*,45
SMILES,HIF-2a inh,HSP90 inh,TRAIL sens C8,aSyn 5UTR inh,TROY signal inh,TWEAK Fn14 block
COc1cc(C(=O)NC(=S)N(C)Cc2ccccc2)cc(OC)c1OC,18,6,19,2,-20,-4
CCC1(C)Cc2[nH]c(=O)c(C#N)cc2CO1 (configuration not stated),4,-1,8,-1,8,86*
COC(CN(C)C(C(=O)NC1CCCCC1)c1ccccc1)OC (configuration not stated),8,1,-4,-4,-11,81*
Cc1ccc(S(=O)(=O)N2CCN(C(=O)COC(=O)CNC(=O)c3ccc(Cl)cc3Cl)CC2)c(C)c1,7,.,-13,.,7,3
CC(=O)Nc1ccc(C(=O)OCC(=O)N(c2ccccc2)C2CCS(=O)(=O)C2)cc1 (configuration not stated),12,.,21,.,2,0
Nc1ccc(C(=O)NN2C(=O)[C@H](Cl)C2c2ccc(Cl)cc2)cc1 (some centres not stated),11,.,95*,.,-23,65*
C=CCN=c1scc(-c2ccc3c(c2)NC(=O)CO3)n1/N=C(\C)c1ccccn1,-14,3,22,.,43,66*
O=C(Nc1ccsc1C(=O)O)c1cccc(Oc2ccccc2)c1,-98,13,49,-23,53*,53*
CCC(O)(CC)C(=O)NN(C(=O)CCl)c1ccccc1,0,2,19,-55,2,23
O=C(N/C(=C/c1ccc([N+](=O)[O-])cc1)C(=O)N1CCOCC1)c1ccco1,9,2,0,9,10,-1
CN(CC(=O)Nc1ccc(F)c(F)c1F)C(=O)CCN1C(=O)C2CC=CCC2C1=O (configuration not stated),8,.,-3,.,-3,19
Cc1ccc(-c2nc3ccccc3nc2-c2ccccc2)cc1,2,0,-2,17,-1,96*
CC(=O)N1CCC(C(=O)N2c3ccccc3N=C(c3ccc(C(F)(F)F)cc3)C2C(=O)NC(C)C)CC1 (configuration not stated),-2,.,-3,.,.,.
CCCc1nc2c(C)cc(Br)cn2c1Cc1cccc(F)c1,-95,.,2,.,28,13
Cc1ccc(S(=O)(=O)N2Cc3ccccc3CC2C(N)=O)cc1 (configuration not stated),13,.,-23,.,9,-16
COc1ccc2cc(C3CC=C(COC(C)=O)CN3S(=O)(=O)c3ccccc3[N+](=O)[O-])n(C(=O)OC(C)(C)C)c2c1 (configuration not stated),0,.,-5,.,.,.
O=C(Nc1cccc(-c2ccc(N3CCOCC3)nn2)c1)c1ccc(Cl)cc1,-191,.,19,-86,-51,-14
Cc1ccc(C(=O)N/N=C\c2cccc(OC(=O)c3cccc(F)c3)c2)cn1,-51,-4,54*,-54,-21,23
CC(/C=N/NC(=O)c1cccs1)=C\c1ccccc1,-232,1,58*,-99,-13,11
COc1ccc(-c2ccc3oc(-c4ccc(OC)cc4)c(C#CCO)c3c2)cc1,5,.,35,-23,39,53*
Cc1ccc2nc(NC(=O)c3ccc(Cl)s3)sc2c1,-266,-6,42,-133,-47,14
O=C(O)/C=C/C(=O)NNC(=O)c1cc(-c2ccccc2)n[nH]1,26,1,51*,-3,-20,10
